The record followed here is PubChem BioAssay (EPA / NIEHS).

Activity calls are given as the source filed them. How the source made its calls: active means hit-call score of the fitted dose curve at least 0.9, where 1 is the maximum; inactive means score below 0.9.

One may read the AC50 as the midpoint of the concentration-response curve, whichever way the signal moves.

The nature of one assay: APR_HepG2_MicrotubuleCSK_1hr: Apredica 1-hour HepG2 Assay for Microtubule CSK Stabilty (AID 2282669). Particulars: HepG2 microtubule cytoskeleton imaging, actives raise or lower the signal. As for the experimental part: APR_HepG2_1hr is a cell-based, multiplexed-readout assay that uses HepG2, a human liver cell line, with measurements taken at 1 hour after chemical dosing in a 384-well plate.APR_HepG2_MicrotubuleCSK_1hr is one of 10 assay component(s) measured or calculated from the APR_HepG2_1hr assay. It is designed to make measurements of protein conformation, a form of conformation reporter, as detected with fluorescence intensity signals by HCS Fluorescent Imaging technology.Data from the assay component APR_HepG2_MicrotubuleCSK_1hr was analyzed into 1 assay endpoint. This assay endpoint, APR_HepG2_MicrotubuleCSK_1hr, was analyzed with bidirectional fitting relative to DMSO as the negative control and baseline of activity. Using a type of conformation reporter, measures of protein for gain or loss-of-signal activity can be used to understand the signaling at the cellular-level. Furthermore, this assay endpoint can be referred to as a primary readout, because this assay has produced multiple assay endpoints where this one serves a signaling function. To generalize the intended target to other relatable targets, this assay endpoint is annotated to the cell morphology intended target family, where the subfamily is cell conformation.
(§1) Cells were treated with dimethyl sulfoxide (DMSO) as a solvent control at a final concentration of 0.5% v/v or with compounds in DMSO with a resulting final DMSO concentration of 0.5% v/v. Compound treatment was done at concentrations of 0.39, 0.78, 1.56, 3.12, 6.24, 12.5, 25, 50, 100, and 200 uM in duplicate on each plate. Cells were treated with compounds for 1, 24, or 72 hr. Carbonyl […] m-chloro-phenylhydrazone (CCCP) and taxol were used as positive controls for mitochondrial function and cytoskeletal stability, respectively; DMSO served as the negative control for this experiment. Cells were fixed by the direct addition of 50 uL formaldehyde in Hank's Balanced Salt Solution (HBSS) to a final concentration of 3.7%. After incubation in the fixation medium for 30 min at room temperature (293-298 K), cells were rinsed twice with HBSS and treated with cell permeabilization buffer (16 uL of 0.5% Triton X-100) for 10 min at room temperature (293-298 K) before labeling. For mitochondrial membrane potential and mitochondrial measurements, pre-fixed cells were incubated with 50 uL of MitoTracker Red CMXRos (Invitrogen) at a concentration of 250 nM for 30 min before fixation. In the remaining cases, post-fixed cells were labeled by incubation with a multiplexed mixture of primary antibodies in HBSS for 60 min at room temperature (293-298 K) to detect immunoreactivity of c-Jun (1:500), phospho-histone H3 (1:100), phospho-histone H2A.x (1:200), p53 (1:400), alpha-tubulin (1:200) and Hoechst 33342 (2 ug/mL). Cells were labeled for multiplexed imaging on two separate plates: a) Hoechst 33342, MitoTracker Red, phospho-histone H3, and alpha-tubulin, and b) Hoechst 33342, phospho-histone H2A.x, and c-Jun. A final rinse with HBSS (50 uL) was performed before analysis. The primary and secondary antibodies for the proteins were phospho-histone H3 (rabbit anti-phospho-histone H3 and FITC-donkey anti-rabbit IgG), phospho-histone H2A.x (mouse anti-phospho-histone H2A.x and FITC-donkey anti-mouse IgG), c-Jun (rabbit anti-phospho-c-Jun and Cy3-donkey anti-rabbit IgG), p53 (sheep anti-p53 and Cy5-donkey anti-sheep IgG), alpha-tubulin (mouse anti-alpha-tubulin and Cy5-donkey anti-mouse IgG). […]
As to `CN(C)c1nc(=O)n(C2CCCCC2)c(=O)n1C`, the compound was classed as inactive.

Another assay in a line: APR_HepG2_NuclearSize_1hr: Apredica 1-hour HepG2 Assay for Nuclear Size (AID 2282670). Particulars: high-content imaging, actives raise or lower the signal. As for the experimental part:
APR_HepG2_1hr is a cell-based, multiplexed-readout assay that uses HepG2, a human liver cell line, with measurements taken at 1 hour after chemical dosing in a 384-well plate.APR_HepG2_NuclearSize_1hr is one of 10 assay component(s) measured or calculated from the APR_HepG2_1hr assay. It is designed to make measurements of cell phenotype, a form of morphology reporter, as detected with fluorescence intensity signals by HCS Fluorescent Imaging technology.Data from the assay component APR_HepG2_NuclearSize_1hr was analyzed into 1 assay endpoint. This assay endpoint, APR_HepG2_NuclearSize_1hr, was analyzed with bidirectional fitting relative to DMSO as the negative control and baseline of activity. Using a type of morphology reporter, measures of all nuclear dna for gain or loss-of-signal activity can be used to understand the signaling at the nuclear-level. Furthermore, this assay endpoint can be referred to as a primary readout, because this assay has produced multiple assay endpoints where this one serves a signaling function. To generalize the intended target to other relatable targets, this assay endpoint is annotated to the cell morphology intended target family, where the subfamily is organelle conformation.
as §1
For the compound `CCSC(=O)N(CC)C1CCCCC1`, the compound was classed as inactive.

`CCC(C)(CC)c1cc(NC(=O)c2c(OC)cccc2OC)on1`: the result was inactive.

Turning to `CCNc1nc(NC(C)C)nc(SC)n1`, the call was inactive.

Turning to `Cc1ccccc1CO[C@@H]1C[C@@]2(C(C)C)CC[C@]1(C)O2`, the compound was classed as inactive.

With `CN(C)c1nc(=O)n(C2CCCCC2)c(=O)n1C`, the call was inactive.

A short description of another assay: APR_HepG2_MitoticArrest_1hr: Apredica 1-hour HepG2 Assay for Mitotic Arrest (AID 2282672). Particulars: high-content imaging, actives raise or lower the signal. The gist of the method:
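HepG2 cells exposed 1 hr to compounds at 0.39–200 uM (0.5% v/v DMSO final), then fixed in 3.7% formaldehyde and immunostained for phospho-histone H3 with Hoechst 33342. Mitotic arrest scored by automated fluorescence imaging, fitted bidirectionally versus DMSO.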
With `CCSC(=O)N(CC)C1CCCCC1`, the result was inactive.

Regarding `CCC(C)(CC)c1cc(NC(=O)c2c(OC)cccc2OC)on1`, the compound was called inactive.

For `CCNc1nc(NC(C)C)nc(SC)n1`, the result was inactive.

Regarding `Cc1ccccc1CO[C@@H]1C[C@@]2(C(C)C)CC[C@]1(C)O2`, the outcome was inactive.

`CN(C)c1nc(=O)n(C2CCCCC2)c(=O)n1C`: the compound was called inactive.

The next assay can be described thus: APR_HepG2_P-H2AX_1hr: Apredica 1-hour HepG2 Assay for H2AX Phosphorylation (AID 2282673). To be noted: high-content imaging, actives raise or lower the signal. As for the experimental part:
APR_HepG2_1hr is a cell-based, multiplexed-readout assay that uses HepG2, a human liver cell line, with measurements taken at 1 hour after chemical dosing in a 384-well plate.APR_HepG2_P-H2AX_1hr is one of 10 assay component(s) measured or calculated from the APR_HepG2_1hr assay. It is designed to make measurements of dna content, a form of viability reporter, as detected with fluorescence intensity signals by HCS Fluorescent Imaging technology.Data from the assay component APR_HepG2_P-H2AX_1hr was analyzed into 1 assay endpoint. This assay endpoint, APR_HepG2_P-H2AX_1hr, was analyzed with bidirectional fitting relative to DMSO as the negative control and baseline of activity. Using a type of viability reporter, measures of protein for gain or loss-of-signal activity can be used to understand the signaling at the pathway-level as they relate to the gene . Furthermore, this assay endpoint can be referred to as a primary readout, because this assay has produced multiple assay endpoints where this one serves a signaling function. To generalize the intended target to other relatable targets, this assay endpoint is annotated to the dna binding intended target family, where the subfamily is cellular response to DNA damage stimulus.
as §1
Take `CCSC(=O)N(CC)C1CCCCC1`: the call was inactive.

For `CCC(C)(CC)c1cc(NC(=O)c2c(OC)cccc2OC)on1`, the compound was called inactive.

For the compound `CCNc1nc(NC(C)C)nc(SC)n1`, the call was inactive.

Turning to `Cc1ccccc1CO[C@@H]1C[C@@]2(C(C)C)CC[C@]1(C)O2`, the result was inactive.

On to `CN(C)c1nc(=O)n(C2CCCCC2)c(=O)n1C`, for which the compound was classed as inactive.

The next assay in a line: APR_HepG2_MitoMass_1hr: Apredica 1-hour HepG2 Assay for Mitochondrial Mass (AID 2282674). Particulars: high-content imaging, actives raise or lower the signal. Put shortly: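 HepG2 cells dosed 1 hr with 0.39-200 uM compound (0.5% DMSO), duplicate wells. Mitochondria stained with 250 nM MitoTracker Red CMXRos for 30 min before formaldehyde fixation, imaged at 20x by ArrayScan; bidirectional fit versus DMSO.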
On to `CCSC(=O)N(CC)C1CCCCC1`, for which the outcome was inactive.

`CCC(C)(CC)c1cc(NC(=O)c2c(OC)cccc2OC)on1`: the compound was classed as inactive.

With `CCNc1nc(NC(C)C)nc(SC)n1`, the compound was classed as inactive.

As to `Cc1ccccc1CO[C@@H]1C[C@@]2(C(C)C)CC[C@]1(C)O2`, the result was inactive.

On to `CN(C)c1nc(=O)n(C2CCCCC2)c(=O)n1C`, for which the result was inactive.

The nature of a further assay: APR_HepG2_MitoMembPot_1hr: Apredica 1-hour HepG2 Assay for Mitochondrial Membrane Potential (AID 2282675). Particulars: imaging, actives raise or lower the signal. The gist of the method:
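HepG2 cells dosed 1 hour with 0.39–200 uM compound in duplicate, 0.5% DMSO final. MitoTracker Red CMXRos (250 nM, 30 min) loaded before formaldehyde fixation; fluorescence quantified by high-content imaging, bidirectional fitting versus DMSO.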
Take `CCSC(=O)N(CC)C1CCCCC1`: the outcome was inactive.

As for `CCC(C)(CC)c1cc(NC(=O)c2c(OC)cccc2OC)on1`, the outcome was inactive.

On to `CCNc1nc(NC(C)C)nc(SC)n1`, for which the outcome was inactive.

`Cc1ccccc1CO[C@@H]1C[C@@]2(C(C)C)CC[C@]1(C)O2`: the compound was called inactive.

With `CN(C)c1nc(=O)n(C2CCCCC2)c(=O)n1C`, the compound was called inactive.

The next assay can be described thus: APR_HepG2_CellCycleArrest_24hr: Apredica 24-hour HepG2 Assay for Cell Cycle Arrest (AID 2282905).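 Further: cell cycle arrest scored as ratio of 2N to 4N nuclear DNA content.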 To be noted: imaging, actives raise or lower the signal. The gist of the method:
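HepG2, 24 hr dosing, 10-pt 0.39–200 uM in duplicate, 0.5% DMSO. Fixed 3.7% formaldehyde, permeabilized 0.5% Triton X-100, Hoechst 33342 2 ug/mL. Imaged 20x; nuclear DNA content quantified; bidirectional fit vs DMSO.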
For `CCSC(=O)N(CC)C1CCCCC1`, the compound was called inactive.

`Cc1ccccc1CO[C@@H]1C[C@@]2(C(C)C)CC[C@]1(C)O2`: the AC50 is 79.8 µM (active).

With `c1cc2ccc3cccc4ccc(c1)c2c34`, the result was inactive.
